18 compounds from PubChem BioAssay (Tox21) can be followed below.

Values joined by “and” are separate entries in the source; they are usually repeats but may differ in a detail not shown here. Identical values can stand only once. Results filed as inconclusive are left out. Where a structure was tested more than once in an assay, its records may differ in their call. Active and inactive are the calls of the source. The call rests on the fitted dose curve; in most records, active means well fitted curve in the direction sought with a large enough effect in the repeat runs; inconclusive means weak or mixed curves; inactive means no such curve, though single readings can be large; an effect the other way counts as inactive or inconclusive.

Assay [1] is described as follows: qHTS RealTime-Glo MT Cell Viability Assay in HepG2 cells - 8 hour (AID 1224873). Further: nearly all actives have a fitted effect of over 55% in size. Further: potency means the concentration at half of the fitted maximal effect. Particulars: RealTime-Glo luminescence; series mostly up to 76.8 µM. The gist of the method: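 HepG2 cells mixed with RealTime-Glo MT reagents (NanoLuc plus cell-permeant prosubstrate) were seeded at 600 cells/well, incubated 5 h at 37 C/5% CO2, then pinned with compounds in DMSO; nonlytic luminescence tracked viability during 40 h treatment.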
In general terms: In qHTS, concentration-response curves come from the screen itself.

A short description of assay [2]: qHTS RealTime-Glo MT Cell Viability Assay in HEK293 cells - 40 hour (AID 1224874). Further: nearly all actives have a fitted effect of over 50% in size. Further: potency means the concentration at half of the fitted maximal effect. The conditions noted are these: RealTime-Glo luminescence; max response: stronger effect = lower value. The gist of the method: (§1)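 Kinetic, non-lysing viability readout. Seed HEK293 (600/well) with reagent, incubate 5 h at 37 C/5% CO2, pin 23 nL compound in DMSO, incubate at 37 C, read luminescence at 0, 8, 16, 24, 32, 40 h.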

The nature of assay [3]: A CellTox Green Cytotoxicity Assay to monitor cytotoxicity in HEK293 cells - 24 hour (AID 1224875). Further: nearly all actives have a fitted effect of over 45% in size. Further: potency means the concentration at half of the fitted maximal effect. The conditions noted are these: CellTox Green fluorescence; series mostly up to 76.8 µM. Put shortly:
(§2)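 Real-time, in one plate: 600 HEK293 cells/well with dead-cell DNA dye, pinned compound after 5 h, 37 C incubation over 40 h; viable cells give no appreciable fluorescence.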

Assay [4] is described as follows: A CellTox Green Cytotoxicity Assay to monitor cytotoxicity in HepG2 cells - 16 hour (AID 1224876). Further: nearly all actives have a fitted effect of over 45% in size. Further: potency means the concentration at half of the fitted maximal effect. The conditions noted are these: CellTox Green fluorescence; series mostly up to 76.8 µM. The gist of the method: (§3)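 Cytotoxicity was tracked as dead-cell DNA fluorescence in HepG2 cells treated with test compounds at 37 C; each time-point value comes from one kinetic series spanning 0, 8, 16, 24, 32 and 40 h.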

Assay [5] can be described thus: qHTS RealTime-Glo MT Cell Viability Assay in HepG2 cells - 32 hour (AID 1224877). Further: nearly all actives have a fitted effect of over 55% in size. Further: potency means the concentration at half of the fitted maximal effect. Particulars: RealTime-Glo luminescence; series mostly up to 76.8 µM. Put shortly: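 Cells + NanoLuc/prosubstrate dispensed (600 cells/well) → 5 h at 37 C/5% CO2 → compounds in DMSO transferred → 40 h incubation at 37 C, luminescence read at 0, 8, 16, 24, 32, 40 h.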
Assay [6] is described as follows: A CellTox Green Cytotoxicity Assay to monitor cytotoxicity in HepG2 cells - 24 hour (AID 1224878). Further: nearly all actives have a fitted effect of over 45% in size. Further: potency means the concentration at half of the fitted maximal effect. Particulars: CellTox Green fluorescence; series mostly up to 76.8 µM. Put shortly: as §3
A short description of assay [7]: A CellTox Green Cytotoxicity Assay to monitor cytotoxicity in HepG2 cells - 40 hour (AID 1224879). Further: nearly all actives have a fitted effect of over 40% in size. Further: potency means the concentration at half of the fitted maximal effect. Particulars: CellTox Green fluorescence; series mostly up to 76.8 µM. Put shortly:
as §3

The nature of assay [8]: qHTS RealTime-Glo MT Cell Viability Assay in HEK293 cells - 0 hour (AID 1224880). Further: top concentration of the series differs between compounds; nearly all actives have a fitted effect of over 45% in size. The conditions noted are these: RealTime-Glo luminescence; series mostly up to 76.8 µM. Put shortly: as §1
Assay [9] is described as follows: A CellTox Green Cytotoxicity Assay to monitor cytotoxicity in HEK293 cells - 32 hour (AID 1224881). Further: nearly all actives have a fitted effect of over 40% in size. Further: potency means the concentration at half of the fitted maximal effect. The conditions noted are these: CellTox Green fluorescence; series mostly up to 76.8 µM. Put shortly:
as §2

Assay [10] can be described thus: A CellTox Green Cytotoxicity Assay to monitor cytotoxicity in HepG2 cells - 0 hour (AID 1224882). Further: nearly all actives have a fitted effect of over 35% in size. The conditions noted are these: CellTox Green fluorescence; series mostly up to 76.8 µM. Put shortly:
as §3
On the % scale 0 is the no-effect control and ±100 the full control effect.

In the case of `C/C=C/c1ccc(OCC)c(O)c1`, the Potency result in assay [1], in [3], in assay [4], in assay [5], in assay [6] and in assay [7] was “inactive” throughout. The Potency result in [8], in assay [9] and in [10] was “inactive” each time. Moreover, in assay [2], the max response was -14.3% (inactive) and 2.47% (inactive).
In the case of `O=c1n(CC2CO2)c(=O)n(CC2CO2)c(=O)n1CC1CO1` (stereo unspecified), the Potency result in [1], in assay [3], in [4], in assay [5], in [6] and in assay [7] was “inactive” in each case. Further, the Potency entry in assay [8], in assay [9] and in [10] was “inactive” each time. Moreover, the Potency in assay [2] was 1.37 µM (active).
For `CCC[C@H](N[C@@H](C)C(=O)N1[C@H](C(=O)O)C[C@@H]2CCCC[C@@H]21)C(=O)OCC`, the Potency entry in [1], in assay [3], in assay [5], in assay [6], in [7] and in [8] was “inactive” throughout. Besides, the Potency result in [9] and in [10] was “inactive” in each case. Further, the max response in assay [2] is 4.1% (inactive) and 12.6% (inactive).
For `Cc1occc(=O)c1OC(=O)C(C)C`, the Potency entry in assay [1], in assay [3], in assay [4], in [5], in [6] and in [7] was “inactive” each time. Also, the Potency result in [8], in assay [9] and in assay [10] was “inactive” throughout. Also, the max response in [2] was -0.202% (inactive).
Turning to `C=CC(=O)OCCCCCCCC`, the Potency entry in assay [1], in assay [3], in [4], in assay [5], in [6] and in [7] was “inactive” throughout. In addition, the Potency result in assay [8], in assay [9] and in [10] was “inactive” each time. Further, in assay [2], the max response is 3.71% (inactive).
For the compound `O=C(Cl)c1cccc(C(=O)Cl)c1`, the Potency result in assay [1], in [3], in assay [4], in assay [5], in assay [6] and in assay [7] was “inactive” each time. Further, the Potency result in assay [8], in [9] and in assay [10] was “inactive” each time. The max response in assay [2] is 7.93% (inactive) and 0.091% (inactive).
Regarding `CO[Si](OC)(OC)c1ccccc1`, the Potency entry in assay [1], in assay [3], in [5], in [6], in assay [7] and in assay [8] was “inactive” in each case. The Potency entry in assay [9] and in assay [10] was “inactive” in each case. In addition, in [2], the max response is 0.242% (inactive).
With `O=S(=O)(O)c1ccc2nc(-c3ccccc3)[nH]c2c1`, the Potency entry in assay [1], in [3], in assay [4], in [5], in assay [6] and in assay [7] was “inactive” each time. The Potency entry in assay [8], in assay [9] and in assay [10] was “inactive” in each case. Besides, the max response in [2] is 4.15% (inactive) and 2.95% (inactive).
Consider `Cc1c(O)cccc1C(=O)N[C@@H](CSc1ccccc1)[C@H](O)CN1C[C@H]2CCCC[C@H]2C[C@H]1C(=O)NC(C)(C)C`, for which the Potency result in assay [1], in assay [3], in assay [4], in assay [5], in assay [6] and in [8] was “inactive” throughout. For the same compound, the Potency entry in assay [9] and in [10] was “inactive” in each case. Further, the Potency in assay [2] is 13.4 µM (active); in assay [7] it was 42.5 µM (active) and 10.7 µM (active).
Take `Oc1ccc(Cl)cc1Cc1cc(Cl)ccc1O`: the Potency entry in [1], in assay [3], in [4], in assay [6], in assay [7] and in [8] was “inactive” throughout. Further, the Potency entry in assay [9] and in [10] was “inactive” throughout. Also, the Potency in assay [2] was 17.7 µM (active) and 43.6 µM (active) and 16.9 µM (active); in [5], 49.9 µM (active).
In the case of `C[N+]1([O-])CCOCC1`, the Potency entry in assay [1], in assay [3], in assay [5], in assay [6], in assay [7] and in assay [8] was “inactive” throughout. Also, in [9], the Potency entry is “inactive”. The max response in assay [2] was 0.178% (inactive).
Regarding `CN(C)c1ccc2nc3ccc(=[N+](C)C)cc-3sc2c1`, the Potency was 9.39 µM (active) and 19.5 µM (active) and 19 µM (active) in [1]; 1.67 µM (active) and 1.55 µM (active) and 2.68 µM (active) in assay [2]; 21 µM (active) and 12.3 µM (active) and 19 µM (active) in assay [5]. Further, the Potency entry in assay [3], in assay [6], in [7], in assay [8] and in assay [9] was “inactive” in each case.
As for `CCCCCCCCCCCCc1ccccc1O`, the Potency entry in assay [1] is “inactive and 34.7 µM (active)”; in assay [2] it was 48.3 µM (active) and 49 µM (active); in [3], 43.1 µM (active) and 38.9 µM (active); in assay [4], “inactive and 21.9 µM (active)”; in assay [5], “inactive and 43.6 µM (active)”; in [6], 17.4 µM (active). The Potency in [7] is 48.3 µM (active) and 21.9 µM (active); in assay [9], 43.1 µM (active) and 38.9 µM (active). Further, the Potency result in [8] and in [10] was “inactive” throughout.
Regarding `Nc1cc(S(=O)(=O)O)cc2cc(S(=O)(=O)O)cc(O)c12`, the Potency entry in assay [1], in assay [3], in assay [4], in assay [5], in [6] and in assay [7] was “inactive” throughout. For the same compound, the Potency entry in assay [8], in [9] and in [10] was “inactive” each time. Moreover, the max response in assay [2] is -12.9% (inactive).
With `NCCO`, the Potency result in assay [1], in assay [3], in [5], in assay [6], in assay [7] and in assay [8] was “inactive” throughout. The Potency entry in assay [9] and in assay [10] was “inactive” throughout. Further, the max response in assay [2] was -3.29% (inactive) and 1.65% (inactive).
On to `CC1=C(C=O)C(C)(C)CC=C1`, for which the Potency result in assay [1], in [3], in assay [4], in assay [5], in assay [6] and in assay [7] was “inactive” each time. Further, the Potency entry in assay [8], in [9] and in assay [10] was “inactive” throughout. Further, the max response in assay [2] is -1.02% (inactive).
With `O=C(O)CCc1ccccc1`, the Potency entry in assay [1], in [3], in [4], in assay [5], in [6] and in [7] was “inactive” in each case. The Potency entry in [8], in assay [9] and in [10] was “inactive” each time. The max response in [2] is 3.43% (inactive).
Regarding `CC(=O)CC(C)=O`, the Potency entry in [1], in assay [3], in assay [5], in assay [6], in [7] and in assay [8] was “inactive” in each case. For the same compound, in assay [9], the Potency entry is “inactive”. Besides, the max response in assay [2] was -5.33% (inactive).
